# From PubChem BioAssay AID1063 (University of Pittsburgh Molecular Library Screening Center, 2008)
# The campaign covered roughly 200,000 compounds. About 18,000 (9%) were called active. Cut-off read from the data, not from the text of the source: active = inhibition above about 50%; inactive = the rest. Many of the other results were omitted from the sample, so actives are more common in it than they were.
# Assay: Leishmania major promastigote growth inhibition, primary screen (AID 1063);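 note: promastigotes grown with compound for 44 hours at 28 °C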
# Settings: Leishmania major promastigotes, resazurin fluorescence viability; at 10 µM; stronger effect = higher value
row,Structure (SMILES),inhibition
1,O=S(=O)(c1ccc(-c2ccccc2)cc1)N1CCCC1,-7.57% (inactive)
2,Cc1c(Cl)cccc1NC(=S)NCc1ccc2c(c1)OCO2,81.5% (active)
3,O=C(NCc1ccco1)c1nn2cccnc2c1Cl,-2.79% (inactive)
4,O=C(Nc1ccccc1)OCc1cn(-c2ccc(Cl)cc2)nn1,-4.84% (inactive)
5,COc1ccc(N2CCN(CCCNC(=O)C3CCN(S(=O)(=O)N4CCOCC4)CC3)CC2)cc1,-4.04% (inactive)
6,CCOc1cc(NS(=O)(=O)c2ccc(OC)cc2)c(OCC)cc1NC(C)=O,-2.08% (inactive)
7,CCC(=O)c1ccc(N2CCN(C(=O)c3cc([N+](=O)[O-])ccc3F)CC2)c(F)c1,12.8% (inactive)
8,COc1ccc(S(=O)(=O)Nc2cccnc2)c(Cl)c1Cl,1.47% (inactive)
9,O=C(Nc1ccc(S(=O)(=O)N2CCc3ccccc3C2)cc1)c1ccccc1,-4.05% (inactive)
10,Cc1cc(C(=O)COC(=O)C2CC2)c(C)n1-c1ccc(F)cc1,-2.35% (inactive)
11,COc1cccc(/C=N/Nc2cc(C)nc(-c3ccccc3O)n2)c1O,71.2% (active)
12,CCOC(=O)Cc1csc(SCc2cc(=O)oc3cc(O)ccc23)n1,-10.2% (inactive)
13,Cc1cccc(-n2c(N)cc(=O)nc2SC(C)C(=O)NC2CCCCC2)c1 (stereo unspecified),55.9% (active)
14,COc1cc(/C=N\NC(=O)c2nonc2N)c(OC)cc1Br,-4.69% (inactive)
15,C=CCN(c1ccc(Cl)cc1)S(=O)(=O)c1cccc(C(=O)OCC(=O)N(C)C)c1,-0.9% (inactive)
16,CCc1nnc(NS(=O)(=O)c2ccc(N=Cc3c(C)[nH]n(-c4ccc(C)cc4)c3=O)cc2)s1,-3.52% (inactive)
17,O=C1Nc2cc(Cl)c(Cl)cc2N(O)N1c1ccccc1Cl,-6.67% (inactive)
18,OCCC1CN(Cc2cccn2-c2nccs2)CCN1CCc1ccccc1 (stereo unspecified),11.3% (inactive)
19,CC1CCCCN1CC(=O)NCc1ccc2c(c1)OCO2 (stereo unspecified),4.4% (inactive)
20,O=C(CSc1nc2ccccc2o1)N1c2ccccc2Sc2ccc(Cl)cc21,71.7% (active)
21,Cc1[nH]c2ccccc2c1C(=O)COC(=O)C(C)C,-4.11% (inactive)
22,Cc1cccc(N=C2NC(=O)/C(=C/c3cn(C)c4ccccc34)S2)c1,10.8% (inactive)
23,O=C(CCc1nnc(CCCCc2ccccc2)o1)NC(c1cccnc1)C(F)(F)F (stereo unspecified),11.3% (inactive)
24,CN1CCCN(C(=O)C2CCCCC2)CC1,0.8% (inactive)

row,Structure (SMILES),inhibition
1,COc1ccc(OCc2n[nH]c(=S)n2N)cc1,-7.89% (inactive)
2,COc1ccc(S(=O)(=O)NCC2CCCN(C(=O)c3occc3C)C2)cc1 (stereo unspecified),-1.89% (inactive)
3,COCn1c(COc2ccccc2)nc2ccccc21,1.65% (inactive)
4,N/C(=N/O)c1cccn1Cc1ccccc1[N+](=O)[O-],-1.66% (inactive)
5,CCOC(=O)N1CCN(S(=O)(=O)c2cc(Br)cc3c2N(C(=O)C2CC2)CC3)CC1,-13.7% (inactive)
6,OCC(O)CN(c1ccccc1)c1ccccc1 (stereo unspecified),-1.63% (inactive)
7,COc1ccccc1C(=O)Nc1ccc(NC(=O)c2ccco2)c(C)c1,3.48% (inactive)
8,CC(=O)Nc1ccc(S(=O)(=O)N2CCN(CCCOc3cc(C)ccc3C)CC2)cc1,72.8% (active)
9,COc1ccc(NC(=O)CSc2nnc(-c3ccccc3F)n2C2CC2)cc1S(N)(=O)=O,2.82% (inactive)
10,CC1CCCCN1C(=S)NCc1ccccc1 (stereo unspecified),-0.34% (inactive)
11,CSc1ccc(CN(C)CC(=O)NCc2ccc(F)cc2)cc1,-5.11% (inactive)
12,CCOc1cc(CNn2c(C)nnc2SCC(=O)NC(C)(C)C)ccc1OCC(=O)NC(C)(C)C,0.56% (inactive)
13,c1ccc2c(NCC3CCCO3)nc(-c3ccncc3)nc2c1 (stereo unspecified),3.5% (inactive)
14,Cn1c(=O)[nH]c(=O)c2c1nc(N(CCO)Cc1ccccc1)n2Cc1ccccc1Cl,23.7% (inactive)
15,Cc1ccc(CC(=O)Nc2ccc(OC(F)F)c(Cl)c2)cc1C,91.2% (active)
16,O=C(/C=C/c1ccccc1[N+](=O)[O-])OC1CCCCC1=O (stereo unspecified),-5.55% (inactive)
17,Cc1ccc(-n2cc(CN(C)Cc3nccn3C)c(-c3cccc(C)c3)n2)cc1,39% (inactive)
18,CCOC(=O)c1sc(NC(=O)CCN2CCOCC2)c(C(=O)OCC)c1C,7.86% (inactive)
19,COc1ccc(Cc2nnc(SCC(=O)c3cccc([N+](=O)[O-])c3)n2C)cc1,7.37% (inactive)
20,CC/C(=N\NC(=S)NC(C)C)c1ccc(OC(F)F)cc1,16.9% (inactive)
21,CC(C)Cc1nn2c(=O)cc(O)nc2s1,54.9% (active)
22,Cc1nc(Nc2ccc(S(=O)(=O)N3CCCC3)cc2)c2nnn(Cc3ccccc3)c2n1,0.17% (inactive)
23,CCCCOc1ccc(N(CC(=O)NC(C)C)C(=O)CCC(=O)Nc2ccccn2)cc1,0.57% (inactive)
24,CN(Cc1nc2ccccc2c(=O)[nH]1)Cc1cc(=O)oc2ccc3ccccc3c12,14.2% (inactive)

row,Structure (SMILES),inhibition
1,OC(CN=c1sc2ccccc2n1CC(O)COc1ccccc1)COc1ccccc1 (stereo unspecified),63.1% (active)
2,O=C(COc1ccc(-c2ccccc2)cc1)NN=C1CCCC1,-3.72% (inactive)
3,COCCn1c(SCC(=O)Nc2ccc3c(c2)CCC3)nc2ccccc2c1=O,59.6% (active)
4,CCC(C)NCCOCCOc1ccc(Br)cc1C (stereo unspecified),99% (active)
5,NS(=O)(=O)c1ccc(CNC(=O)c2ccc(Cl)cc2[N+](=O)[O-])cc1,52.1% (active)
6,Cn1c(=O)c2c(ncn2CCc2ccccc2)n(C)c1=O,-0.5% (inactive)
7,Cc1cc(N/N=C/c2ccccc2F)c2ccccc2n1,12.3% (inactive)
8,Cc1ccc(C)c(-n2cc(CN3CCN(C(=O)c4ncn[nH]4)CC3)c(-c3ccccc3)n2)c1,-2.57% (inactive)
9,CCCN(CCC)CCCNC(=O)CNC(=O)c1nn(-c2ccc(OC)cc2)c(=O)c2ccccc12,1.38% (inactive)
10,O=C(NC1CCN(Cc2ccccc2)CC1)c1c(F)cccc1F,21.7% (inactive)
11,COc1ccccc1C(=O)CSc1cccc[n+]1[O-],-7.87% (inactive)
12,CCCc1nc(SCC(=O)Nc2ccccc2OC)c2c(=O)n(C)c(=O)n(C)c2n1,-9.77% (inactive)
13,O=[N+]([O-])c1ccccc1Nc1ccc(O)cc1,5.07% (inactive)
14,CCCN(C(=O)CSc1nnnn1C)c1c(N)n(Cc2ccccc2)c(=O)[nH]c1=O,-5.81% (inactive)
15,CCOc1ccccc1Oc1cn[nH]c1-c1ccc(OC)cc1O,50.6% (active)
16,COc1ccc(-n2nnnc2SCC(=O)Nc2ccccc2)cc1,-4.13% (inactive)
17,COc1cc2nc(CN(C)Cc3ccc(F)cc3)[nH]c(=O)c2cc1OC,9.19% (inactive)
18,COc1c(C)cc(C(=O)C2CCCN(S(=O)(=O)c3c(C)noc3C)C2)cc1C (stereo unspecified),6.97% (inactive)
19,Cc1ccc(-c2noc(CSc3nnnn3-c3ccccc3)n2)cc1,7.86% (inactive)
20,O=C(C(Cc1ccccc1)n1cccc1)N1CCN(C2CCCCC2)CC1 (stereo unspecified),83% (active)
21,COc1ccccc1CCNC(=O)CSc1nnc2ccc(-c3cccnc3)nn12,1.51% (inactive)
22,Cc1ccc(S(=O)(=O)NCCC(=O)Nc2ccc(C)c(Cl)c2)cc1C,4.01% (inactive)
23,Cc1cc(C)c2cc(CN(Cc3cccs3)Cc3nnnn3CC3CCCO3)c(=O)[nH]c2c1 (stereo unspecified),48.9% (inactive)
24,NC(=O)Cn1nc([N+](=O)[O-])nc1Oc1ccc(Br)cc1,33.2% (inactive)

row,Structure (SMILES),inhibition
1,N#C/C(=C(\O)C(F)(F)F)c1nnc2n1CCCCC2,-2.09% (inactive)
2,Cc1cccc(C)c1NC(=O)C(c1ccccc1)N1CC(=O)Nc2ccccc21 (stereo unspecified),57.2% (active)
3,CCOCCCNCc1ccc(OCc2ccc(F)cc2)c(OC)c1,97.1% (active)
4,CCCOc1ccc(C2C(C(=O)c3ccc(C)o3)=C(O)C(=O)N2CCCn2ccnc2)cc1 (stereo unspecified),-8.78% (inactive)
5,COc1ccccc1NC(=O)c1cc(Cl)nnc1Cl,15.6% (inactive)
6,Cn1cnnc1SCc1nnc(-c2ccccc2Br)o1,-7.2% (inactive)
7,N#CCSc1nn(-c2ccc(F)cc2)c(=S)s1,-4.75% (inactive)
8,C=CCNc1scc(-c2ccccc2)[n+]1CC=C,9.84% (inactive)
9,COc1ccc(C(=O)Nc2nc(-c3ccc(S(=O)(=O)N4CCOCC4)cc3)cs2)cc1,80.4% (active)
10,COC(=O)c1cc(S(=O)(=O)NC2CCN(Cc3ccccc3)CC2)cn1C,79.3% (active)
11,Cn1c(N)cc(-c2ccc(F)cc2)c(C#N)c1=O,0.6% (inactive)
12,CC(=O)Nc1ccc(OCC(O)CN2CCN(c3ccccc3Cl)CC2)cc1 (stereo unspecified),-1.4% (inactive)
13,O=C(Oc1ccc([N+](=O)[O-])cc1)c1ccc(Cl)c(S(=O)(=O)N2CCCCC2)c1,56.8% (active)
14,COc1cccc2c(N/N=C/c3ccco3)cc(C)nc12,2.22% (inactive)
15,COc1ccccc1NC(=O)CCSc1nnc(-c2ccc(O)cc2)o1,-3.54% (inactive)
16,O=C(O/N=C(/c1ccccc1)c1ccncc1)c1ccccc1[N+](=O)[O-],-5.52% (inactive)
17,CCc1ccccc1NC(=O)CSc1nnc(-c2ccncc2)o1,-6.71% (inactive)
18,COc1ccc(/C=C(\NC(=O)c2ccc(OC)c(OC)c2)C(=O)NCCc2c[nH]c3ccccc23)cc1,16% (inactive)
19,Cc1cccc(C)c1NC(=S)N(Cc1cccnc1)Cc1ccccc1Cl,93.8% (active)
20,OCC1(Cc2ccccc2)CCN(Cc2cc3ccccc3o2)CC1,84.5% (active)
21,CCC(=O)N1c2ccccc2NC2=C(C(=O)CCC2)C1c1ccco1 (stereo unspecified),3.39% (inactive)
22,Nc1nnc(SCn2nnc3ccccc3c2=O)s1,-7.44% (inactive)
23,C=C1C2C[C@H](O)C(C)(C)[C@@]2(O)[C@H](O)C[C@]23C[C@@](C)(O)[C@H](CC[C@H]12)[C@H]3O (stereo partly specified),-5.47% (inactive)
24,CC(C)OCC(O)CN1CCN(C(c2ccccc2)c2ccccc2)CC1 (stereo unspecified),0.57% (inactive)
